An excerpt weighted towards active compounds, which were near 1.9% of everything screened.
dFosB act – activators of mouse delta FosB homodimer. hit rate 0.99% among 340,000. purified delta FosB, TAMRA-CDK5 oligo fluorescence polarization; percent of positive-control signal above neutral wells. activation, % at 25 µM. P13346;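 active means mean activation above about 17%, with every replicate also reaching it, limit read from the data, passing the limit was not always enough; inconclusive means only one of the two conditions met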
Efa HMGR inh – inhibitors of class II HMG-CoA reductase from Enterococcus faecalis | purified E. faecalis HMGR, NADPH absorbance 340 nm kinetic | inhibition, % at 10 µM | hit rate 0.41% among 190,000;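 active means inhibition above a set limit, the median over all tested compounds plus 3 SD, cut at about 9.5% in these data; inconclusive means no clear call, values can overlap the other calls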;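 further: enzyme runs in reverse so mevalonate oxidation gives rising NADPH absorbance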
NCF1 inh – inhibitors of human p47phox binding; P14598; p47phox/p22phox peptide binding, fluorescence polarization, 2 h; inhibition, % at 24.7 µM; hit rate 0.53% among 220,000;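 active means inhibition above about 30%, limit read from the data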
Target sequence (P14598 whole entry, looked up): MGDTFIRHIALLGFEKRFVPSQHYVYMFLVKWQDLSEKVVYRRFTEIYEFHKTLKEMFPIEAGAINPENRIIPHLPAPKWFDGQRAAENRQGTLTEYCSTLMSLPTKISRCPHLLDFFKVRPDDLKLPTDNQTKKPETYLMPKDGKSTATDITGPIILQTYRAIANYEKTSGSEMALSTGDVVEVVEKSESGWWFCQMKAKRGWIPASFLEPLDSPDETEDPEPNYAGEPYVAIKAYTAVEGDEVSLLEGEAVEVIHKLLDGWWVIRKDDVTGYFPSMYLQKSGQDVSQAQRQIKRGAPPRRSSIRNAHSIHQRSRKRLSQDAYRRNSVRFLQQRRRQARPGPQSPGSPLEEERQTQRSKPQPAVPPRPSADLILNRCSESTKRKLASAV
14-3-3 Bad inh – disrupts binding of bovine 14-3-3 zeta to phospho-Bad peptide | inhibition, % at 21.7 µM | P63103 | TR-FRET 14-3-3zeta/Dy647-pBad peptide displacement, 1 h | hit rate 0.71% among 220,000;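 active means inhibition above about 70%, limit read from the data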
Target sequence (P63103 whole entry, looked up): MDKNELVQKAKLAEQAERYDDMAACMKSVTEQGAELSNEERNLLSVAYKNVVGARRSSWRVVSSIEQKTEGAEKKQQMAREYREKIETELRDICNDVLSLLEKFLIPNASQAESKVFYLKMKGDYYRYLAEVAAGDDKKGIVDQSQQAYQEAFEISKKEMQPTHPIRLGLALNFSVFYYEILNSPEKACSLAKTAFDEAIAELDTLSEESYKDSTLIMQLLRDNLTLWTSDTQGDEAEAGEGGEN
Of the large screens only hits and unclear results are named; the others gave an inactive call; ! = a repeat was not active; [ ] = another dose, or the depositor's remark.

O=C(c1ccc(OCCN2CCCCC2)cc1)c1c(-c2ccc(O)cc2)sc2cc(O)ccc12	dFosB act 34 (no result: Efa HMGR inh, NCF1 inh, 14-3-3 Bad inh)
Clc1ccc2c(N/N=C/c3cccc(Br)c3)ccnc2c1	dFosB act 52
S=c1[nH]nc(NCCCN2CCOCC2)s1	NCF1 inh 78 (no result: Efa HMGR inh)
O=C(OCCN1CCOCC1)C(c1ccccc1)c1ccccc1	none
CCOc1ccccc1-c1cc(C(=O)N/N=C/c2ccc(O)c(OC)c2)c2ccccc2n1	dFosB act 25
CCCOc1ccc(N)cc1N	14-3-3 Bad inh 92[fluorescence artefact?]
Cn1nc(-c2ccc(C(=O)Nc3cccnc3)cc2)c2ccccc2c1=O	none
O=C(CSc1nc2c(c(C(F)(F)F)n1)CCc1ccccc1-2)NCc1ccccc1	none
CCOC(=O)C1=C(CN2CCCCC2)NC(=O)NC1c1cc(C)ccc1C (stereo not drawn)	none
Cc1ccc(NC(=O)COC(=O)c2ccccc2-c2nc3ccccc3s2)c(C)c1	none
Cc1ccc(-c2nc3cccnc3s2)cc1NC(=O)C1c2ccccc2Oc2ccccc21	NCF1 inh 33, 14-3-3 Bad inh 78
Cc1ccnc(SCC(=O)N2CCc3ccccc3C2)n1	none
Cc1ccc(-c2cc(C(=O)Nc3ccc(S(=O)(=O)Nc4ncccn4)cc3)[nH]n2)c(O)c1C	none (no result: Efa HMGR inh)
CC(C)(C)c1ccc(C(=O)Nc2ccc(O)c3c(=O)cc(-c4cccc(Cl)c4)oc23)cc1	none (no result: Efa HMGR inh)
CCSS(=O)(=O)c1cccc2cccnc12	NCF1 inh 51.9 (no result: Efa HMGR inh)
CCCCOc1ccc(C(=O)NCc2ccccn2)cc1	NCF1 inh 38
CC(=O)N(CN1C(=O)c2ccccc2C1=O)c1ccccc1	none (no result: Efa HMGR inh)
COc1ccc2nc(/N=C/c3c(C)[nH]n(-c4ccc(C)cc4)c3=O)sc2c1	NCF1 inh 33.9
C=CCN(c1ccccc1)S(=O)(=O)c1cccc(C(=O)O)c1	14-3-3 Bad inh 70
COc1cc2[nH]c(=O)n3nc(-c4ccccc4)nc3c2cc1OC	none
c1ccc(CC2=NCCN2)cc1	NCF1 inh 54
COc1ccc(OC)c(Cc2nnc(CCC(=O)NCc3ccsc3)o2)c1	Efa HMGR inh 9.7
CCCCOC(=O)CNc1n[nH]c(=S)[nH]c1=O	none
CN(C)c1ccc(/C=C/c2ccc3ccccc3[n+]2C)cc1	dFosB act 96
Cc1ccc(NC(=O)CN2C(=O)NC(Cc3ccccc3)C2=O)c(Br)c1 (stereo not drawn)	Efa HMGR inh 10.3
Cc1ccn2c(NC(=O)c3ccccc3)c(-c3cccs3)nc2c1	14-3-3 Bad inh 70[fluorescence artefact?]
COc1ccc(Cl)cc1C(=O)Nc1cccc(-c2ccc3nncn3n2)c1	NCF1 inh 33
CN(CC(=O)NCCCc1ccccc1)Cc1ccc(Br)cc1	none (no result: Efa HMGR inh, NCF1 inh, 14-3-3 Bad inh)
O=c1[nH]c(/C=C/c2ccccc2[N+](=O)[O-])nc2ccccc12	14-3-3 Bad inh 71[fluorescence artefact?]
CCOC(=O)c1c(C)[nH]c(C(=O)COC(=O)C23CC4CC(CC(Cl)(C4)C2)C3)c1C	none
Cc1c(CCOC(=O)C23CC4(C)CC(C)(CC(C)(C4)C2)C3)sc[n+]1CC(=O)c1ccccc1	NCF1 inh 33
C=CCn1c(C)cc(-c2csc(NCC)n2)c1C	none
CCC(=O)N1CC2(C)CN(C(=O)CC)CC(C)(C1)C2	none
O=[N+]([O-])/C(=C\Nc1ccccc1Cl)S(=O)(=O)c1ccccc1	Efa HMGR inh 17.6
Oc1ccccc1Nc1nc(NCc2ccco2)c2ccccc2n1	dFosB act inconclusive (no result: Efa HMGR inh)
CC(=O)Nc1ccc(S(=O)(=O)NNC(=O)COc2ccc(C)cc2)cc1	none
S=C(Nc1cccc(Cl)c1)N(CCCN1CCCC1)Cc1cccn1Cc1ccc(Cl)cc1	NCF1 inh 43
CCc1ccc2nc(NC(=O)c3ccc4c(=O)[nH]c(CN5CCOCC5)nc4c3)sc2c1	14-3-3 Bad inh 94[fluorescence artefact?] (no result: dFosB act)
C=CCNC(NC(=O)c1ccccc1)(C(=O)OCC)C(F)(F)F (stereo not drawn)	none
CCCn1c(SCC(=O)Nc2cccc(S(=O)(=O)NC3=NCCCCC3)c2)nc2ccccc2c1=O	none
Cn1cc([N+](=O)[O-])c(C(=O)Nc2cc(Oc3cccnc3)cc([N+](=O)[O-])c2)n1	14-3-3 Bad inh 74.4 (no result: dFosB act)
O=C(Cn1cnc2ccccc21)c1ccc(Cl)cc1	none (no result: Efa HMGR inh, NCF1 inh, 14-3-3 Bad inh)
COc1ccc(/C=N/NC(=O)COc2cccc3cccnc23)cc1OC	dFosB act 31
CCOc1ccc(-n2cc(C(=O)NCCOC)c3cc(OC)c(OC)cc3c2=O)cc1	none (no result: Efa HMGR inh, NCF1 inh, 14-3-3 Bad inh)
Cc1cc(C)cc(NC(=O)CC2Oc3ccc(C)cc3NC2=O)c1 (stereo not drawn)	dFosB act 32 (no result: Efa HMGR inh, NCF1 inh, 14-3-3 Bad inh)
CCN(CC)c1ccc(/C=N/Nc2nc3ccccc3[nH]2)cc1	dFosB act 39
O=C(CCNC(=O)c1ccccc1Cl)Nc1ccc(Br)c(C(F)(F)F)c1	none
OCCN1CCN(c2ncnc3c2sc2nc(N4CCOCC4)c4c(c23)CCC4)CC1	dFosB act 20
COc1ccc(-c2nnc(NC(=O)CSc3ccc(Cl)cc3)s2)cc1OC	NCF1 inh 41
CC(C)n1c(=O)[nH][nH]c1=S	NCF1 inh 43 (no result: dFosB act, Efa HMGR inh)
O=C1c2ccccc2C(=O)N1CCCCSc1nnc2ccccn12	NCF1 inh 133
Cc1cc(NC(=O)c2cnccn2)no1	none (no result: dFosB act)
Cc1cccc(Nc2cc(C)c3c(O)cccc3n2)c1C	dFosB act 43
CCn1c(SC)nnc1-c1nn(-c2ccccc2)ccc1=O	none
Cc1cccc(NC(=O)CSC2=NN3CCCC(=O)N=C3S2)c1C	none
Oc1ccc(Br)cc1/C=N/Nc1ncc(-c2ccccc2)cn1	dFosB act 30
COC(=O)C1=C(C)N(CCc2cc(OC)c(OC)c(OC)c2)C(=O)N[C@H]1c1cccs1	none (no result: dFosB act)
Cc1cc(-c2ccccc2)nc2oc(C(=O)NN)c(N)c12	NCF1 inh 47 (no result: Efa HMGR inh)
Cc1nc(NC(=O)c2ccc(Cl)cc2)sc1-c1csc(Nc2cccc(F)c2)n1	NCF1 inh 158, 14-3-3 Bad inh 73 (no result: dFosB act)
N#C/C(=C\Nc1ccc2cn[nH]c2c1)c1nc(-c2ccccc2)cs1	14-3-3 Bad inh 86
Cc1cccc(NC(=O)c2cc3cc([N+](=O)[O-])ccc3s2)n1	14-3-3 Bad inh 89
COc1cc2[nH]c(=O)n(CCC(=O)N3CCC(N4CCCCC4)CC3)c(=O)c2cc1OC	none
CCCCCCCCCCOC(=O)Cn1c(COc2ccccc2OC)[n+](C)c2ccccc21	dFosB act 25 (no result: Efa HMGR inh, NCF1 inh, 14-3-3 Bad inh)
Clc1ccc(-c2csc(N/N=C\c3cccnc3)n2)cc1	14-3-3 Bad inh 76.2
O=C(O)C1CCN(c2nc(-c3ccccc3)nc3c2oc2ccccc23)CC1	none
COc1cccc(OC)c1C(=O)N1CCN(Cc2ccc3c(c2)OCO3)CC1	14-3-3 Bad inh 97[fluorescence artefact?]
COc1ccc(NC(=O)CSc2nccn2Cc2ccc(F)cc2)cc1	none (no result: Efa HMGR inh, NCF1 inh, 14-3-3 Bad inh)
CCOC(=O)C[n+]1c(C)sc2ccc(OC)cc21	14-3-3 Bad inh 80
CN1CCN(Cc2cccc3ncccc23)CC1CCO (stereo not drawn)	none (no result: Efa HMGR inh, NCF1 inh, 14-3-3 Bad inh)
